# A selection: hits, their analogues and other compounds. The true share with any hit is near 4.3%.
# NadD block: NadD (S. aureus) enzyme inhibition. purified NadD enzyme, colorimetric absorbance read-out. inhibition, % at 20 µM. 360,000 compounds, 0.78% hits; in the data active = inhibition above about 26%
# rCAG RNA binder: binds r(CAG) RNA repeats | r(CAG) RNA repeat, TO-PRO-1 dye displacement fluorescence | inhibition, % at 3 µM | 370,000 compounds, 1.3% hits;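 active = inhibition above the plate cutoff, the mean of all test compounds on that plate plus 3 SD, cut at about 35% in these data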;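 note: 0% = DMSO alone and 100% = 100 µM mitoxantrone as full dye displacement; higher means more dye released from RNA so lower well fluorescence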
# FAS-TE inh: FAS thioesterase (human) inhibition. P49327. recombinant FAS-TE, OMFH fluorogenic substrate, fluorescence endpoint. inhibition, % at 15 µM. 360,000 compounds, 0.67% hits. AID 602261;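 active = compounds whose normalised, plate-corrected inhibition of enzyme fluorescence in the single-dose primary screen is 50% or more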;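 note: 0% = DMSO with enzyme and 100% = substrate without enzyme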
# GRIN3A LBD mod: NR3A (human) ligand-binding domain modulation; 340,000 compounds, 2.5% hits; AID 1259313; NR3A LBD differential scanning fluorimetry, Tm shift; 0% = protein alone, 100% = glycine-bound protein; Tm shift relative to glycine control, % at 25 µM;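 active = melting temperature shift of at least 10% of the positive control shift, at one fixed dose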
# FAS-TE inh conf: confirmation of human fatty acid synthase thioesterase inhibitors. inhibition, % at 15 µM. recombinant FAS-TE, OMFH fluorogenic substrate, fluorescence. AID 624325. 2,300 compounds, 45% hits. shares compounds with FAS-TE inh;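 active = compounds inhibiting the enzyme by at least 50% at 15 µM in any one of the replicates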;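 note: 0% = enzyme with DMSO only and 100% = wells lacking enzyme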
# Numbers without * were called inactive; . = no result shown.
SMILES,NadD block,rCAG RNA binder,FAS-TE inh,GRIN3A LBD mod,FAS-TE inh conf
CCCCCC[C@@H](CCCc1ccccc1OC)CN(CCCC)S(C)(=O)=O,.,2,.,.,.
C/C(=N\NC(=O)c1nnn(-c2nonc2N)c1CN(C)c1ccccc1)c1cccc(O)c1,11,-1,8,5,.
O=C1NC(Cc2ccccc2)c2nc3cc(F)ccc3c(=O)n2-c2cc3ccccc3cc21 (stereo unspecified),12,13,92*,.,34
O=C(c1ccccc1)c1nc2ccccc2n(CCCn2c(=O)c(C(=O)c3ccccc3)nc3ccccc32)c1=O,8,8,60*,-4,17
O=C(N[C@H](C(=O)N1CCC[C@H]1C(=O)NCc1ccccc1)c1ccccc1)c1ccccc1,.,-2,.,.,.
CCc1ccc(NSc2ccccc2[N+](=O)[O-])cc1,-4,6,51*,2,0
O=c1oc(-c2ccco2)nc2sc3c(c12)CCCC3,-3,14,66*,-1,24
COc1ccc(NC(=O)CN2CCN(c3nc(-c4ccc(F)cc4)cs3)CC2)c(OC)c1,3,2,54*,-2,22
O=C(CCNC(=O)c1ccc([N+](=O)[O-])cc1)NCCc1ccccc1,1,0,60*,-3,46*
CC(c1ccccc1)n1c(SCC(=O)N2CC(=O)Nc3ccccc32)nc2ccccc2c1=O (stereo unspecified),12,5,56*,-5,27
CCCCCCCCN1C(=O)[C@@H](CC(=O)NCC23CC4CC(CC(C4)C2)C3)C[C@@]2(C(=O)OC)C1=C[C@H](COCc1ccccc1)O[C@@H]2C,.,11,.,.,.
O=C(NN=Cc1ccc2c(c1)OCO2)c1ccccc1,-1,0,-5,-1,.
CCN1C(=O)[C@H]2[C@@H](c3ccc(-c4ccc(Cl)c(Cl)c4)c(OC)c3)N[C@@](Cc3ccccc3)(C(=O)OC)[C@H]2C1=O,17,7,70*,-8,17
COc1ccccc1CNc1nc(NCc2ccccc2OC)c2sccc2n1,8,4,13,.,.
O=C1/C(=C/c2ccc(O)c([N+](=O)[O-])c2)SC(=S)N1Cc1ccccc1,17,7,86*,498*,11
COc1ccccc1NC(=O)COC(=O)c1cc([N+](=O)[O-])ccc1N1CCCC1,-9,0,70*,-10,63*
COc1ccc(CN2CCC(CNC(=O)NC3CCCC3)CC2)cc1,.,-1,.,.,.
Cc1nnc(NC(=O)c2ccc(S(=O)(=O)N(C)Cc3ccccc3)cc2)o1,4,.,-5,-5,.
CCOc1ccc(N(CC(=O)N/N=C/c2ccccn2)S(=O)(=O)c2ccc(Cl)cc2)cc1,-1,3,61*,-12,66*
Cc1cc2c(=O)oc(-c3ccccc3Br)nc2s1,-5,-1,59*,2,65*
COc1ccc(CCN(C)Cc2nc(-c3cnccn3)no2)cc1OC,-6,-8,-7,-1,.
N#C/C(=C\c1ccccc1C(F)(F)F)C(=O)Nc1ccccc1,11,0,36,0,.
COc1ccc(S[C@]2(C(=O)N(C)C)CC(=O)N(c3ccsc3)[C@@H]2c2ccc(OC)cc2)cc1,.,2,.,.,.
O=C(COC(=O)c1cc([N+](=O)[O-])ccc1N1CCOCC1)Nc1cc(F)ccc1F,-7,1,85*,1,51*
C=CCN1C(=O)c2n[nH]c(C(C)C)c2C1c1ccc(C)cc1 (stereo unspecified),.,-3,.,.,.
SMILES,NadD block,rCAG RNA binder,FAS-TE inh,GRIN3A LBD mod,FAS-TE inh conf
Cc1ccccc1CN1CCCCC(NC(=O)C2CCCCC2)C1=O (stereo unspecified),.,2,.,.,.
Cc1cc(C)c(NC(=O)COC(=O)c2cc([N+](=O)[O-])ccc2N2CCOCC2)c(C)c1,-6,-4,65*,-1,54*
Cc1ccc(-c2nc3ccccc3[nH]2)cc1NC(=O)c1ccco1,0,4,-5,-1,.
COc1cc(NC(=O)c2cc(OC)c(OC)c(OC)c2)ccc1NC(=O)c1cccs1,-7,0,8,2,.
N#Cc1ccc(CSc2ccc(S(=O)(=O)N3CCCC3)cn2)cc1,-8,-1,64*,2,64*
O=C(COC(=O)c1cc([N+](=O)[O-])ccc1N1CCCC1)Nc1ccccc1OC(F)F,-8,3,56*,-6,43*
COc1cc2c(cc1NC(=O)CSc1nnc(-c3cccnc3)n1-c1ccc(Br)cc1)oc1ccccc12,.,10,.,.,.
CC(C)c1ccccc1-n1c(SCC(=O)N2CCc3ccccc3C2)nc2ccccc2c1=O,-2,5,60*,-1,23
O=C(NCc1ccccc1)C1(C(=O)C2CC2)CC(c2ccccc2C(F)(F)F)=NO1 (stereo unspecified),.,-1,.,.,.
O=C(/C=C/c1ccc(O)cc1)c1c(O)cc(O)cc1O,-1,9,0,-4,.
CCCCOc1ccc(C(=O)N/C(=C\c2ccc([N+](=O)[O-])cc2)C(=O)OCc2ccco2)cc1,-3,7,60*,-2,40
COc1ccccc1CCC[C@H](CCS(=O)(=O)C(C)C)CC1CCCCC1,.,4,.,.,.
COc1ccc(CN(CCC(c2ccccc2)c2ccc(OC(C)C)cc2)C(=O)CCl)cc1OC (stereo unspecified),0,3,52*,1,4
O=C1NC(c2ccccc2)c2c(-c3ccccc3)n[nH]c21 (stereo unspecified),.,0,.,.,.
C=CCn1c(COc2ccc(Cl)cc2)nnc1SCC(=O)c1ccccc1,.,0,.,.,.
CN1Cc2sc(NC(=S)NC(=O)c3ccccc3)c(C#N)c2CC1(C)C,.,8,.,1,.
Cc1nc(N2CCN(S(=O)(=O)c3cccc4nonc34)CC2)c2c3c(sc2n1)CCCC3,29,-1,54*,-1,7
COc1ccc(Cl)cc1NC(=O)COC(=O)C1CCCCC1,-11,1,32,1,.
